Laboratory results published in PubChem BioAssay (NCI).
The panel holds about 83,000 compounds, 20% with a hit somewhere; the sample as a whole holds those more often.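 Values shown are percent growth following 48 h exposure of cells in 96-well plates to a single concentration of compound; below 10 was considered active.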 A number with no mark means an inactive call. The source made the active and inactive calls.

Experiments:
Assay in all cases: NCI-60 one-dose screen, 48 h (100 = growth as untreated, 0 = no growth, -100 = all killed)
Settings in all cases: 10 µM unless noted
[1] = system: SK-MEL-2 melanoma
[2] = system: EKVX NSCLC
[3] = system: SN12C renal
[4] = system: UO-31 renal
[5] = system: TK-10 renal
[6] = system: ACHN renal
[7] = system: CAKI-1 renal
[8] = system: A498 renal
[9] = system: CCRF-CEM leukemia
[10] = system: MOLT-4 leukemia
[11] = system: SR leukemia
[12] = system: RPMI-8226 leukemia
[13] = system: OVCAR-8 ovarian
[14] = system: OVCAR-5 ovarian
[15] = system: OVCAR-4 ovarian
[16] = system: SK-OV-3 ovarian
[17] = system: IGROV1 ovarian
[18] = system: OVCAR-3 ovarian
[19] = system: HS 578T breast
[20] = system: NCI/ADR-RES ovarian

Row | Structure (SMILES) | growth [1] | growth [2] [%] | growth [3] [%] | growth [4] [%] | growth [5] [%] | growth [6] [%] | growth [7] | growth [8] | growth [9] [%] | growth [10] | growth [11] | growth [12] [%] | growth [13] [%] | growth [14] [%] | growth [15] [%] | growth [16] [%] | growth [17] [%] | growth [18] | growth [19] [%] | growth [20] [%]
1 | O=C(O)C1C[C@](O)(c2ccc(F)cc2)[C@@H](c2ccc(F)cc2)O1 (stereo not given in full) | 102% | 105 | 116 | 78.5 | 108 | 116 | 40.5% | 156% | 82.4 | 97.2% | 73.8% | 69.1 | 95.1 | 90.8 | 107 | 97.5 | 71.8 | 146% | 124 | 96.5
2 | COc1cc(-c2ncn(/C=C\c3nnco3)n2)cc(C(F)(F)F)c1 | -6.5% (active) | 61.5 | 33.6 | 18.3 | 34 | 27.7 | 26.1% | -33.9% (active) | 13.6 | 1.86% (active) | 6.43% (active) | 76.4 | 19.8 | 37.9 | 15.4 | 38.9 | 22.3 | -20.8% (active) | 19.3 | 27.1
3 | CC1=NN(c2cccc(Cl)c2)C(=O)/C1=C\c1cn(CC(O)CN2CCCCC2)c2ccccc12 (stereo not given) | 73.8% | 88 | 66.3 | 67 | 71.7 | 38.6 | 24% | 80.2% | 41.9 | 48.3% | -8.32% (active) | 34.8 | 76.6 | 83.9 | 75.9 | 94.6 | 49.8 | 57.7% | 91.1 | 75.3
4 | CC(=O)OCCc1ccccc1 | 99.6% | 96.2 | 95 | 97.8 | 106 | 100 | 77.1% | 95.5% | 105 | 91.9% | 85.3% | 93.5 | 98.7 | 91.2 | 106 | 102 | 101 | 137% | 104 | 86.3
5 | CCOC(=O)c1nnn(C(Cc2ccccc2Cl)C(=O)OCC)c1C (stereo not given) | 107% | 106 | 104 | 89.7 | 96.6 | 104 | 90.8% | 103% | 88.5 | 94.6% | 93.7% | 96.3 | 96.7 | 106 | 104 | 102 | 112 | 111% | 94.3 | 107
6 | NC(N)=N/N=C(/c1ccccc1)c1ccc(N)cc1 | 112% | 88.2 | 96.2 | 95 | 135 | 107 | -0.33% (active) | 125% | 124 | 107% | 88.8% | 150 | 108 | 103 | 132 | 99.3 | 127 | 112% | 150 | 106
7 | COc1ccc(-c2c(N)n[nH]c2-c2ccccc2O)cc1OC | 88.2% | 92.4 | 104 | 62.6 | 98.5 | 102 | 21.6% | 118% | 81.8 | 97% | 53.9% | 52.8 | 68.3 | 92.2 | 94.7 | 84.1 | 94.6 | 108% | 91.7 | 98.2
8 | CSc1ncc(C)c(Nc2ccc(Cl)cc2)n1 | 103% | 77.4 | 102 | 76.4 | 95.6 | 103 | 91% | 88.5% | 96.5 | 82.5% | 89.9% | 102 | 104 | 112 | 99.8 | 126 | 85.8 | 111% | 94.9 | 98.1
